# From PubChem BioAssay (NCI)
# About 79,000 compounds went through this panel and 15% of them were active in at least one assay; those are over-represented in the sample as a whole. Unmarked numbers belong to inactive results. Active and inactive are the calls of the source. No stated cut-off is given here; in the data, active means growth inhibition above about 70%; inactive means the rest.
# Columns and labels:
# [1] = NCI Yeast Anticancer Drug Screen. Data for the rad52 strain (AID 147);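 further: 0% = growth of vehicle-treated control cultures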; settings: S. cerevisiae rad52 mutant growth inhibition, stronger effect = higher value
# How it was run: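 Screen used a yeast mutant impaired in DNA repair. After compound exposure, growth was measured. Values reflect inhibition compared with vehicle-treated cells.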
# [2] = NCI Yeast Anticancer Drug Screen. Data for the wt1 strain (AID 149);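 further: 0% = growth of vehicle-treated wt1 cultures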; settings: S. cerevisiae wt1 strain (SPY 50644) growth inhibition, stronger effect = higher value
# How it was run: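 wt1 yeast, compound-treated; % growth inhibition vs vehicle control.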
# [3] = NCI Yeast Anticancer Drug Screen. Data for the rad50EPP+ strain (AID 151);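 further: 0% = growth of vehicle-treated control cultures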; settings: S. cerevisiae rad50 mutant strain, stronger effect = higher value
# How it was run: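 Exposing the rad50EPP+ strain to each compound, growth was compared with vehicle-only cultures to give inhibition.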
# [4] = NCI Yeast Anticancer Drug Screen. Data for the mgt1 strain (AID 153); settings: S. cerevisiae mgt1 mutant growth inhibition, stronger effect = higher value
# How it was run: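 Genetically defined yeast (mgt1) treated with compound; inhibition of growth expressed against vehicle-treated controls.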
# [5] = NCI Yeast Anticancer Drug Screen. Data for the rad50 strain (AID 155);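 further: 0% = growth of vehicle-only cultures of the same strain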; settings: S. cerevisiae rad50 strain growth inhibition, stronger effect = higher value
# How it was run: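 Genetically altered yeast (DNA repair pathway); compound treatment; growth inhibition vs vehicle ctrl.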
# [6] = NCI Yeast Anticancer Drug Screen. Data for the mec2-1 strain (AID 157); settings: S. cerevisiae mec2-1 strain, stronger effect = higher value
# How it was run: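 Readout is yeast growth inhibition, normalised to vehicle-treated controls, in the mec2-1 strain exposed to compound.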
# [7] = NCI Yeast Anticancer Drug Screen. Data for the rad14 strain (AID 159);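 further: 0% = growth of vehicle-treated control cultures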; settings: S. cerevisiae rad14 strain growth inhibition, stronger effect = higher value
# How it was run: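 Test compounds were applied to a repair-deficient yeast strain. Its growth was then compared with that of cultures given vehicle alone, and inhibition was expressed relative to those controls.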
# [8] = NCI Yeast Anticancer Drug Screen. Data for the sgs1 mgt1 strain (AID 161);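 further: 0% = growth of cultures given vehicle only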; settings: S. cerevisiae sgs1 mgt1 strain, stronger effect = higher value
# How it was run: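 Compounds are added to genetically altered yeast, and growth is compared with cultures given vehicle alone to give percent inhibition.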
# [9] = NCI Yeast Anticancer Drug Screen. Data for the CLN2oe strain (AID 163);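 further: 0% = growth of vehicle-only control cultures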; settings: S. cerevisiae CLN2oe strain, stronger effect = higher value
# How it was run: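 Values reflect how much compound exposure reduced yeast growth, referenced to vehicle-exposed cells. Assay organism is a strain with a defined genetic change affecting cell-cycle control.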
# [10] = NCI Yeast Anticancer Drug Screen. Data for the cln2 rad14 strain (AID 165);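 further: 0% = growth equal to vehicle treated cultures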; settings: S. cerevisiae cln2 rad14 strain, stronger effect = higher value
# How it was run: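 Relative to vehicle controls, growth inhibition of compound-treated cln2 rad14 yeast was recorded.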
# [11] = NCI Yeast Anticancer Drug Screen. Data for the bub3 strain (AID 167); settings: S. cerevisiae bub3 mutant strain, stronger effect = higher value
# How it was run: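 Yeast carrying a defined mutation is treated with each compound, and growth is compared with that of vehicle-exposed cells to give inhibition.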
# [12] = NCI Yeast Anticancer Drug Screen. Data for the wt2 strain (AID 169);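 further: 0% = growth of vehicle-treated yeast cultures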; settings: S. cerevisiae wt2 strain growth inhibition, stronger effect = higher value
# How it was run: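 Values express reduction in yeast growth under compound treatment, referenced to vehicle-treated cells.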
# [13] = NCI Yeast Anticancer Drug Screen. Data for the mlh1 strain (AID 171);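 further: 0% = growth of vehicle-treated control cultures of the same strain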; settings: S. cerevisiae mlh1 strain growth inhibition, stronger effect = higher value
# How it was run: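 Steps: expose the defined-mutant yeast strain to compound; expose a parallel culture to vehicle; measure growth; express compound effect as inhibition relative to the vehicle culture.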
# [14] = NCI Yeast Anticancer Drug Screen. Data for the sgs1 strain (AID 173);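 further: 0% = growth of vehicle-only control cultures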; settings: S. cerevisiae sgs1 mutant, stronger effect = higher value
# How it was run: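 Treat defined-mutant yeast with compound; measure growth; calculate inhibition relative to vehicle-treated cells.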
# [15] = NCI Yeast Anticancer Drug Screen. Data for the mlh1 rad18 strain (AID 175); settings: S. cerevisiae mlh1 rad18 strain growth inhibition, stronger effect = higher value
# How it was run: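 Test agents were incubated with a yeast strain of defined genotype (DNA damage repair defect). Inhibition of growth was derived by comparison with vehicle-exposed cultures.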
# [16] = NCI Yeast Anticancer Drug Screen. Data for the rad18 strain (AID 177); settings: S. cerevisiae rad18 mutant growth inhibition, stronger effect = higher value
# How it was run: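 A genetically defined yeast mutant impaired in DNA damage repair was treated with test compounds, then its growth was measured against cultures receiving vehicle alone.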
# [17] = at 5.0 µM (retest, dose inferred, filed as 0.5)
# [18] = at 50.0 µM (retest, dose inferred, filed as 5.0)
compound,measurement,setting,value
OCC(Cn1cncn1)(c1ccc(F)cc1F)n1cncn1 (stereo unspecified),growth inhibition,[1]; at 1.2 µM,35%
same,growth inhibition,[1]; at 3.7 µM,57%
same,growth inhibition,[1]; at 11.0 µM,63%
same,growth inhibition,[1]; at 33.0 µM,66%
same,growth inhibition,[1]; at 100.0 µM,65%
same,growth inhibition,[2]; at 1.2 µM,13%
same,growth inhibition,[2]; at 3.7 µM,40%
same,growth inhibition,[2]; at 11.0 µM,45%
same,growth inhibition,[2]; at 33.0 µM,43%
same,growth inhibition,[2]; at 100.0 µM,42%
same,growth inhibition,[3]; at 1.2 µM,2%
same,growth inhibition,[3]; at 3.7 µM,28%
same,growth inhibition,[3]; at 11.0 µM,86% (active)
same,growth inhibition,[3]; at 33.0 µM,92% (active)
same,growth inhibition,[3]; at 100.0 µM,94% (active)
same,growth inhibition,[4]; at 1.2 µM,33%
same,growth inhibition,[4]; at 3.7 µM,62%
same,growth inhibition,[4]; at 11.0 µM,65%
same,growth inhibition,[4]; at 33.0 µM,66%
same,growth inhibition,[4]; at 100.0 µM,65%
same,growth inhibition,[5]; at 1.2 µM,34%
same,growth inhibition,[5]; at 3.7 µM,54%
same,growth inhibition,[5]; [17],55%
same,growth inhibition,[5]; at 11.0 µM,59%
same,growth inhibition,[5]; at 33.0 µM,59%
same,growth inhibition,[5]; [18],77% (active)
same,growth inhibition,[5]; at 50.0 µM,61.8%
same,growth inhibition,[5]; at 100.0 µM,60%
same,growth inhibition,[6]; at 1.2 µM,27%
same,growth inhibition,[6]; at 3.7 µM,45%
same,growth inhibition,[6]; [17],41%
same,growth inhibition,[6]; at 11.0 µM,53%
same,growth inhibition,[6]; at 33.0 µM,53%
same,growth inhibition,[6]; [18],61%
same,growth inhibition,[6]; at 50.0 µM,44.2%
same,growth inhibition,[6]; at 100.0 µM,52%
same,growth inhibition,[7]; at 1.2 µM,57%
same,growth inhibition,[7]; at 3.7 µM,74% (active)
same,growth inhibition,[7]; at 11.0 µM,83% (active)
same,growth inhibition,[7]; at 33.0 µM,76% (active)
same,growth inhibition,[7]; at 100.0 µM,74% (active)
same,growth inhibition,[8]; [17],67%
same,growth inhibition,[8]; [18],78% (active)
same,growth inhibition,[8]; at 50.0 µM,68.2%
same,growth inhibition,[9]; at 1.2 µM,29%
same,growth inhibition,[9]; at 3.7 µM,51%
same,growth inhibition,[9]; at 11.0 µM,62%
same,growth inhibition,[9]; at 33.0 µM,65%
same,growth inhibition,[9]; at 100.0 µM,68%
same,growth inhibition,[10]; [17],22%
same,growth inhibition,[10]; [18],81% (active)
same,growth inhibition,[10]; at 50.0 µM,63%
same,growth inhibition,[11]; at 1.2 µM,27%
same,growth inhibition,[11]; at 3.7 µM,54%
same,growth inhibition,[11]; [17],14%
same,growth inhibition,[11]; at 11.0 µM,69%
same,growth inhibition,[11]; at 33.0 µM,69%
same,growth inhibition,[11]; [18],84% (active)
same,growth inhibition,[11]; at 50.0 µM,71% (active)
same,growth inhibition,[11]; at 100.0 µM,66%
same,growth inhibition,[12]; at 1.2 µM,31%
same,growth inhibition,[12]; at 3.7 µM,57%
same,growth inhibition,[12]; at 11.0 µM,64%
same,growth inhibition,[12]; at 33.0 µM,61%
same,growth inhibition,[12]; at 100.0 µM,57%
same,growth inhibition,[13]; at 1.2 µM,22%
same,growth inhibition,[13]; at 3.7 µM,47%
same,growth inhibition,[13]; at 11.0 µM,53%
same,growth inhibition,[13]; at 33.0 µM,53%
same,growth inhibition,[13]; at 100.0 µM,50%
same,growth inhibition,[14]; at 1.2 µM,48%
same,growth inhibition,[14]; at 3.7 µM,67%
same,growth inhibition,[14]; at 11.0 µM,72% (active)
same,growth inhibition,[14]; at 33.0 µM,72% (active)
same,growth inhibition,[14]; at 100.0 µM,70% (active)
same,growth inhibition,[15]; [17],31%
same,growth inhibition,[15]; [18],86% (active)
same,growth inhibition,[15]; at 50.0 µM,57.5%
same,growth inhibition,[16]; at 1.2 µM,41%
same,growth inhibition,[16]; at 3.7 µM,60%
same,growth inhibition,[16]; at 11.0 µM,67%
same,growth inhibition,[16]; at 33.0 µM,65%
same,growth inhibition,[16]; at 100.0 µM,65%
CCCCCCCCCCCCCCCCCCNC,growth inhibition,[1]; at 1.2 µM,15%
same,growth inhibition,[1]; at 3.7 µM,-4%
same,growth inhibition,[1]; at 11.0 µM,0%
same,growth inhibition,[1]; at 33.0 µM,14%
same,growth inhibition,[1]; at 100.0 µM,95% (active)
same,growth inhibition,[2]; at 1.2 µM,5%
same,growth inhibition,[2]; at 3.7 µM,17%
same,growth inhibition,[2]; at 11.0 µM,12%
same,growth inhibition,[2]; at 33.0 µM,15%
same,growth inhibition,[2]; at 100.0 µM,86% (active)
same,growth inhibition,[3]; at 1.2 µM,14%
same,growth inhibition,[3]; at 3.7 µM,10%
same,growth inhibition,[3]; at 11.0 µM,8%
same,growth inhibition,[3]; at 33.0 µM,48%
same,growth inhibition,[3]; at 100.0 µM,89% (active)
same,growth inhibition,[4]; at 1.2 µM,17%
same,growth inhibition,[4]; at 3.7 µM,25%
same,growth inhibition,[4]; at 11.0 µM,21%
same,growth inhibition,[4]; at 33.0 µM,26%
same,growth inhibition,[4]; at 100.0 µM,96% (active)
same,growth inhibition,[5]; at 1.2 µM,-10%
same,growth inhibition,[5]; at 3.7 µM,1%
same,growth inhibition,[5]; [17],34%
same,growth inhibition,[5]; at 11.0 µM,-2%
same,growth inhibition,[5]; at 33.0 µM,17%
same,growth inhibition,[5]; [18],90% (active)
same,growth inhibition,[5]; at 50.0 µM,68.5%
same,growth inhibition,[5]; at 100.0 µM,87% (active)
same,growth inhibition,[6]; at 1.2 µM,14%
same,growth inhibition,[6]; at 3.7 µM,3%
same,growth inhibition,[6]; [17],50%
same,growth inhibition,[6]; at 11.0 µM,-3%
same,growth inhibition,[6]; at 33.0 µM,18%
same,growth inhibition,[6]; [18],95% (active)
same,growth inhibition,[6]; at 50.0 µM,69%
same,growth inhibition,[6]; at 100.0 µM,96% (active)
same,growth inhibition,[7]; at 1.2 µM,-22%
same,growth inhibition,[7]; at 3.7 µM,-16%
same,growth inhibition,[7]; at 11.0 µM,-16%
same,growth inhibition,[7]; at 33.0 µM,-9%
same,growth inhibition,[7]; at 100.0 µM,75% (active)
same,growth inhibition,[8]; [17],-6%
same,growth inhibition,[8]; [18],97% (active)
same,growth inhibition,[8]; at 50.0 µM,81.2% (active)
same,growth inhibition,[9]; at 1.2 µM,13%
same,growth inhibition,[9]; at 3.7 µM,19%
same,growth inhibition,[9]; at 11.0 µM,2%
same,growth inhibition,[9]; at 33.0 µM,-4%
same,growth inhibition,[9]; at 100.0 µM,77% (active)
same,growth inhibition,[10]; [17],32%
same,growth inhibition,[10]; [18],92% (active)
same,growth inhibition,[10]; at 50.0 µM,8.1%
same,growth inhibition,[11]; at 1.2 µM,12%
same,growth inhibition,[11]; at 3.7 µM,15%
same,growth inhibition,[11]; [17],50%
same,growth inhibition,[11]; at 11.0 µM,32%
same,growth inhibition,[11]; at 33.0 µM,20%
same,growth inhibition,[11]; [18],96% (active)
same,growth inhibition,[11]; at 50.0 µM,87.1% (active)
same,growth inhibition,[11]; at 100.0 µM,94% (active)
same,growth inhibition,[12]; at 1.2 µM,-35%
same,growth inhibition,[12]; at 3.7 µM,-17%
same,growth inhibition,[12]; at 11.0 µM,-40%
same,growth inhibition,[12]; at 33.0 µM,-24%
same,growth inhibition,[12]; at 100.0 µM,82% (active)
same,growth inhibition,[13]; at 1.2 µM,-26%
same,growth inhibition,[13]; at 3.7 µM,-10%
same,growth inhibition,[13]; at 11.0 µM,-8%
same,growth inhibition,[13]; at 33.0 µM,-40%
same,growth inhibition,[13]; at 100.0 µM,70% (active)
same,growth inhibition,[14]; at 1.2 µM,-9%
same,growth inhibition,[14]; at 3.7 µM,-27%
same,growth inhibition,[14]; at 11.0 µM,-27%
same,growth inhibition,[14]; at 33.0 µM,-16%
same,growth inhibition,[14]; at 100.0 µM,87% (active)
same,growth inhibition,[15]; [17],41%
same,growth inhibition,[15]; [18],94% (active)
same,growth inhibition,[15]; at 50.0 µM,61.3%
same,growth inhibition,[16]; at 1.2 µM,17%
same,growth inhibition,[16]; at 3.7 µM,7%
same,growth inhibition,[16]; at 11.0 µM,7%
same,growth inhibition,[16]; at 33.0 µM,18%
same,growth inhibition,[16]; at 100.0 µM,88% (active)
